Shown are actives, neighbours in structure and some others; about 3.7% of the full set was active somewhere.
BRCA1 expr up = BRCA1 expression activation | 380,000 compounds, 1.1% hits | MCF7-BRCA1-FFLuc reporter, luminescence, 48 h; response scale: scaled: vehicle 0%, 10 µM genistein 100% | Potency, µM (series often up to 46.1 µM), usual class: activators | AID 624202; further: nearly all actives have a fitted effect of over 80% in size
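MCF7-BRCA1-FFLuc cells, 2000/well in phenol-red-free MEM, attached 2 h then treated 48 h at 37 C. Luciferase luminescence read 15 min after reagent; normalized to genistein maximum activation (10microM) and DMSO, concentration-response fitted.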
RGS4 inh = inhibitors of human regulator of G protein signaling 4. AID 504845. Transcreener GDP fluorescence polarization, RGS4-accelerated GTP hydrolysis. 390,000 compounds, 0.039% hits. Potency, µM (series often up to 114 µM), actives largely listed as inhibitors. P49798; further: nearly all actives have a fitted effect of over 75% in size
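MLSMR compounds (23 nl, pin-transferred) preincubated 10 min at room temperature with a 500nM (2x) first reagent, then RGS4 at 900nM (2x) plus Transcreener GDP mix added; fluorescence polarization (620/688 nm) read before and after 90 min at 30 °C.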
PTHR1 ag = PTHR1 (human) receptor agonism | Q03431 | HEK293 GP2 PTHR1 cells, GloSensor cAMP luminescence, 1 h | Potency, µM (highest dose often 115 µM), usual class: activators | 410,000 compounds, 0.075% hits; further: nearly all actives have a fitted effect of over 55% in size
Target sequence (Q03431 whole entry, looked up): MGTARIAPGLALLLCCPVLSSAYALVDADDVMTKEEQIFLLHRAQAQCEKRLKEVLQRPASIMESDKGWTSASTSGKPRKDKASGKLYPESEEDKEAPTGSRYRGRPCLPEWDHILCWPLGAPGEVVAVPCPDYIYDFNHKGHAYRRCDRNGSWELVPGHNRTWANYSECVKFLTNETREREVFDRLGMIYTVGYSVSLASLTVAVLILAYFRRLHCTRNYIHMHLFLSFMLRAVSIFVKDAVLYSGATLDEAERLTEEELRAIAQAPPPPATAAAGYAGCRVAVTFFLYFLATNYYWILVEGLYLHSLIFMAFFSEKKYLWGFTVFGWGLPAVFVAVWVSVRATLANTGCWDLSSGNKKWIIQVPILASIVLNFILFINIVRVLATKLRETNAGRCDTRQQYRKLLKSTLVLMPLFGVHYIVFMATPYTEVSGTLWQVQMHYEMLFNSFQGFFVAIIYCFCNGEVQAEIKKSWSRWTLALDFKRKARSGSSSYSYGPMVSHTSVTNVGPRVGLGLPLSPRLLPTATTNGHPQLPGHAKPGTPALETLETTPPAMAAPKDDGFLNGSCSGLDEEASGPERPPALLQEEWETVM
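HEK-293-derived GP2 cells expressing PTHR1 and a GloSensor cAMP reporter, 3,000/well, plated overnight, given luciferin plus IBMX (each 0.5 mM as added) for 1 h at 37 °C, then compound for 1 h at 37 °C. Luminescence was read after 15 min at room temperature.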
B2AR arrestin = recruits beta-arrestin to the human beta2-adrenergic receptor; P07550; beta-arrestin recruitment to beta2AR, cell-based reporter; Potency, µM (titrated, usually from 46.1 µM), usual class: activators; 330,000 compounds, 0.02% hits; further: nearly all actives have a fitted effect of over 65% in size
D3 antag = blocks the human D3 dopamine receptor; P35462; D3R cells, DiscoveRx beta-arrestin luminescence, antagonist mode; hits give low values; max response, negative = inhibition, %; 360,000 compounds, 2.5% hits; in the data active means max response below about -50%; inconclusive means no clear call, values can overlap the other calls
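Cells expressing the human receptor were seeded at 1500 cells/well, incubated overnight at 37 degrees C in 5% CO2, then exposed to library compounds with dopamine controls for 90 minutes at 37 degrees C before luminescent detection.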
D3 ag = activates the human D3 dopamine receptor. max activation, %. P35462. AID 652048. 410,000 compounds, 0.58% hits. D3R DiscoveRx beta-arrestin cells, luminescence, 90 min; in the data active means max activation above about 30%
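Cells at 1500/well, incubated overnight, then treated with pinned compounds (dopamine as control) for 90 min at 37 degrees C. DiscoveRx reagent added for 30 - 60 minutes at room temperature; luminescence read.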
Large screens that a line does not name were inactive; ! = not confirmed by another sample. Unless noted, the call rests on the fitted dose curve; in most records, active means well fitted curve in the direction sought with a large enough effect; inconclusive means small, poorly fitted or top-dose-only effect, or another doubt; inactive means no such curve, though single readings can be large; an effect the other way counts as inactive or inconclusive.

Cc1ccc(S(=O)(=O)Oc2cccc([N+](=O)[O-])c2)cc1	none (no result: B2AR arrestin)
COCC1CCCN(Cc2cn(-c3ccccc3F)nc2-c2cc(C)sc2C)C1 (stereo unspecified)	D3 antag -70.8
Cc1c(NC(=O)c2ccc(N3CCCC3)c([N+](=O)[O-])c2)cccc1-c1nc2ccccc2s1	D3 antag -51
Cc1ccc2c(c1)C(=O)C(=O)N2CCCOc1ccccc1	RGS4 inh inconclusive, D3 antag -50
CC1(C)NC(=O)N(CC(O)COc2cc3ccccc3cc2C(=O)N2CCCCC2)C1=O (stereo unspecified)	none
COc1cc(OC)c(C(=O)NCc2nc(-c3ccccc3)no2)cc1OC	none (no result: BRCA1 expr up, B2AR arrestin, D3 antag)
CCN1C(=O)[C@H]2[C@@H](c3ccc(-c4cc(C(C)=O)cs4)cc3)N[C@@](Cc3ccccc3)(C(=O)OC)[C@H]2C1=O	D3 ag 37
C/C(=N\NC(=O)c1cccc(S(=O)(=O)Nc2ccccc2Cl)c1)c1ccc(-n2ccnc2)cc1	D3 antag -52
CCN(CC)Cc1c(C(=O)N/N=C/c2ccncc2)nnn1-c1nonc1N	none
CC1=C(C#N)C(c2cn(-c3ccccc3)nc2-c2cccs2)C(C#N)=C(C)N1	D3 ag 33.5
Cc1ccc(C(=O)NC2CCN(Cc3ccccc3)CC2)cc1S(=O)(=O)N1CCOCC1	D3 antag -67
O=C1c2cccnc2-c2ncccc21	none
CN(C)C(CNC(=O)c1cccc(S(=O)(=O)N2CCN(c3ccccc3)CC2)c1)c1ccccc1 (stereo unspecified)	D3 antag -71 (no result: B2AR arrestin)
Cc1cc(S(=O)(=O)Nc2ccc(C(=O)N3CCN(c4ccccc4O)CC3)cc2)ccc1F	D3 ag 32
CCOc1ccc(CNC(=O)C2CCN(S(=O)(=O)c3cn(C)cn3)CC2)cc1OC	none (no result: BRCA1 expr up, B2AR arrestin, D3 antag)
CN(C)c1ccc(NC2=C(Cl)C(=O)c3ccccc3C2=O)cc1	D3 antag -93
CCc1ccc(OCC(=O)NC(NC(=S)Nc2ccccc2C)C(Cl)(Cl)Cl)cc1 (stereo unspecified)	D3 antag -57
O=C(c1ccc(S(=O)(=O)N2CCCCCC2)cc1)N1CCN(c2ccccc2F)CC1	none (no result: B2AR arrestin)
COC(=O)C[C@@H]1C=C[C@H](NC(=O)Cc2ccccn2)[C@@H](CO)O1	D3 ag 30.1 (no result: BRCA1 expr up, RGS4 inh, B2AR arrestin)
COc1ccc(-n2cc(C(=O)Nc3cc(F)ccc3F)c3ccccc3c2=O)cc1	none (no result: BRCA1 expr up, B2AR arrestin, D3 antag)
Clc1cccc(CN2CCC(Cc3ccccc3)CC2)c1	D3 antag -78.5
COc1ccc(C(=O)Nc2ccc3ncccc3c2)cc1	BRCA1 expr up inconclusive
COc1ccccc1NS(=O)(=O)c1cccc(C(=O)NCC(c2ccco2)N(C)C)c1 (stereo unspecified)	D3 antag -68
CC(C)N(CCC(=O)c1ccc2ccccc2c1)Cc1ccccc1	RGS4 inh 0.67µM, D3 antag -132
S=c1[nH]nc(-c2ccccn2)n1/N=C/c1ccccc1	D3 antag -52.0
Nc1ccc(C2CCCc3nonc32)c2nonc12 (stereo unspecified)	D3 antag -63
Cc1ccc(S(=O)(=O)Cn2nnnc2C(C(C)C)N2CCSCC2)cc1 (stereo unspecified)	none
O=c1[nH]cnc2sc3c(c12)CN(Cc1ccccc1)CC3	D3 ag 60
COc1ccccc1N1CCN(Cc2cnc3ccc(Cl)cn23)CC1	D3 antag -91
Clc1ccccc1NN=Cc1ccccn1	none (no result: RGS4 inh, B2AR arrestin)
CCOc1ccccc1NC(=O)CSc1nnnn1Cc1ccccc1	D3 antag -59
CC1=CC(=O)c2ccccc2C1=O	D3 antag -53
COc1ccc(/C=N/OCC(=O)Nc2cc(C)on2)cc1OC	D3 ag 30
Cc1cccc(C(=O)N[C@H](C(=O)Nc2nc3ccc(S(C)(=O)=O)cc3s2)C(C)C)c1	none
CCn1c(SCC(=O)N2CCC(C)CC2)nnc1-c1ccccc1O	none (no result: BRCA1 expr up, B2AR arrestin, D3 antag)
CCCNC(=O)CCC(NS(=O)(=O)c1ccc(C)cc1)C(=O)NCCC (stereo unspecified)	D3 antag -56
CCn1nc(C(=O)OCC(=O)NCC(C)C)c2ccccc2c1=O	none
COc1cccc2c1cc1c(=O)n(CC(=O)N3CCC(C)CC3)nc(C)n12	D3 ag 38.0!
COc1ccc2nc(NC(=O)C3CCCN3S(=O)(=O)c3ccc(C)cc3)sc2c1 (stereo unspecified)	D3 antag -71

From PubChem
